Bioassay records: PubChem, several laboratories
UGM FP inh – M. tuberculosis UGM enzyme inhibitors, primary screen, biochemical, fluorescence polarization, single point; UDP-galactopyranose mutase (Mycobacterium tuberculosis (strain ATCC 25618 / H37Rv)), …; purified UGM, fluorescence polarization probe displacement; inhibition, % at 10 µM; 320,000 compounds, 0.06% hits; AID 504406, 2011; in the data active = inhibition above about 10%, passing the limit was not always enough
GDH-TPI counter-1 – GDH-TPI coupling enzyme inhibitors, primary screen, artefact control for M. tuberculosis FBA inhibitor project, biochemical, absorbance, full deck. 360,000 compounds, 1.2% hits. GDH-TPI coupled enzyme counterscreen, NADH absorbance. inhibition, % at 4.8 µM; in the data active = inhibition above about 30%;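 also: 0% = DMSO wells and 100% = wells lacking the enzyme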
FadD28 FP inh – inhibitors of FadD28 bisubstrate probe binding, primary screen, biochemical, fluorescence polarization, single point | Mycobacterium tuberculosis FadD28 fatty-acid-AMP ligase | inhibition, % at 12.5 µM | 360,000 compounds, 0.22% hits; in the data active = inhibition above about 8.5%, passing the limit was not always enough
Mtb hypoxia rep – PubChem AID 1159583. M. tuberculosis hypoxia-regulated fluorescent reporter, fluorescence. fluorescence inhibition, % (test concentration not listed). 300,000 compounds, 0.1% hits; in the data active = fluorescence inhibition mostly above about 23%, no sharp cut-off; inactive = mostly below about 17%
Mtb FBA inh – Mtb FBA enzyme inhibitors, primary screen, biochemical, fluorescence, strain H37Rv | 360,000 compounds, 2.3% hits | inhibition, % at 1 µM | AID 588726, 2011 | Fructose-bisphosphate aldolase (Mycobacterium tuberculosis (strain ATCC 25618 / H37Rv)), … | purified M. tuberculosis FBA, fluorescence read-out;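 also: 0% = vehicle and 100% = reference inhibitor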
Target sequence (P9WQA3 whole entry, looked up): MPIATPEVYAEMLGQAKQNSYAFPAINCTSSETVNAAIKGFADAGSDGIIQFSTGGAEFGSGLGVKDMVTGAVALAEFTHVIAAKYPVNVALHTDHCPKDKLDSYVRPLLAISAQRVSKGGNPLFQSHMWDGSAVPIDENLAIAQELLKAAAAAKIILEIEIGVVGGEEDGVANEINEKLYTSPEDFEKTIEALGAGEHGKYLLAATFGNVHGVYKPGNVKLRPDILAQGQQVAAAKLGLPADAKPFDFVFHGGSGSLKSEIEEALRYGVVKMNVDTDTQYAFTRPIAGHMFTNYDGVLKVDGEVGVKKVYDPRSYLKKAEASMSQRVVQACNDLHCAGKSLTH
Rv3671c inh – Rv3671c serine protease inhibitors, primary screen, biochemical, fluorescence polarization, M. tuberculosis H37Rv; AID 2606, 2010; inhibition, % at 5.96 µM; 320,000 compounds, 0.048% hits; P9WHR9; in the data active = inhibition above about 38%;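 also: extracellular domain of Rv3671c used as enzyme; 0% = enzyme with DMSO and 100% = no enzyme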
Mtb FBA inh conf – M. tuberculosis aldolase blockers, biochemical, fluorescence, strain H37Rv, confirmation | 5,600 compounds, 78% hits | inhibition, % at 1 µM | shares compounds with Mtb FBA inh | purified M. tuberculosis FBA, fluorescence read-out | AID 651616, 2012;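 also: 0% = vehicle wells and 100% = reference inhibitor wells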
GDH-TPI counter-2 – GDH-TPI coupling enzyme inhibitors, artefact control for M. tuberculosis FBA inhibitor project, biochemical, fluorescence, high throughput | shares compounds with Mtb FBA inh | GDH-TPI coupled enzyme counterscreen | inhibition, % at 1 µM | 5,600 compounds, 81% hits | AID 652141, 2013; in the data active = inhibition above about 10%
Numbers without * were called inactive; · = no result shown; + = active, no number; ! = not confirmed by another sample. An excerpt weighted towards active compounds, which were near 3.5% of everything screened. Rule as the data show it, unless noted: active = inhibition above about 27%; inactive = the rest.

SMILES | UGM FP inh | GDH-TPI counter-1 | FadD28 FP inh | Mtb hypoxia rep | Mtb FBA inh | Rv3671c inh | Mtb FBA inh conf | GDH-TPI counter-2
Nc1c(C(=O)OCC2CCCO2)c2nc3ccccc3nc2n1C1CCCCC1 (centres undefined) | 0 | 8 | -2 | 1 | 14 | -21 | · | ·
C#Cc1ccc(C2C=C(C(=O)NCc3nc4ccccc4[nH]3)OC(OCC)C2CCCO)cc1 (centres undefined) | · | · | · | -7 | · | · | · | ·
O=C(NN=C/C=C/c1ccco1)c1cncc(Br)c1 | · | · | · | 4 | · | · | · | ·
O=C(CC=NOCc1ccc([N+](=O)[O-])cc1)Nc1ccc(Cl)cc1 | · | · | · | 3 | · | · | · | ·
Cc1ccsc1C1NC(=O)c2c(sc3c2CCN(C)C3)N1 (centres undefined) | -2 | 12 | 1 | 5 | 44* | -3 | -5 | -5
Cc1cc2cc(CCNC(=O)c3ccc(S(=O)(=O)N4CCCC4)cc3)c(=O)[nH]c2cc1C | 0 | 13 | -3 | -3 | 2 | -19 | · | ·
COc1ccc(C2CC(=O)C=C(c3cc(Cl)cc(Cl)c3)C2)cc1 (centres undefined) | · | · | · | 6 | · | · | · | ·
CC(NC(=O)c1nc[nH]c1C(=O)N1CCN(c2ccccc2)CC1)C(=O)OC(C)(C)C (centres undefined) | · | · | · | -3 | · | · | · | ·
CCOC(=O)C=Cc1ccc2c(c1)S(=O)(=O)N(Cc1ccc(OC)cc1)C2CC(=O)OCC (centres undefined) | · | · | · | 21 | · | · | · | ·
COCCCNc1ccn2nc(-c3cccc(Cl)c3)cc2n1 | · | 0 | -1 | · | 35* | · | 9 | -2
Cc1ccc(-n2ncc3c(NCCCN4CCCC4=O)ncnc32)c(C)c1 | -1 | 3 | 1 | 6 | 2 | 5 | · | ·
N#Cc1nc(-c2ccccc2)oc1NCCCn1ccnc1 | 2 | 11 | -1 | 2 | 100* | 2 | 139* | 89*
CCN(CC)c1ccc(/C=N/NC(=O)CNC(=O)c2ccc3c(c2)OCCO3)cc1 | 4 | 42* | 0 | · | 47* | -2 | 54* | 47*
Nc1nc(N)c2cc(Sc3ccc(Cl)cc3)ccc2n1 | · | 9 | -7 | · | 68* | · | 64* | 59*
COc1cc(C2Nc3ccccc3C(=O)N2c2ccc(Cl)cc2)c(Cl)cc1OCC(=O)O (centres undefined) | 1 | 0 | -3 | -3 | 70* | 5 | 115* | 83*
Cc1ccc(C2N=C(N)Nc3nc(=O)c4ccccc4n32)cc1 (centres undefined) | 3 | 3 | 0 | 8 | 76* | -2 | 9 | 6
O=C(CNC(=O)c1[nH]cnc1C(=O)NC(Cc1ccccc1)C(=O)OCc1ccccc1)OCc1ccccc1 (centres undefined) | · | · | · | 20 | · | · | · | ·
COc1cc(OC)cc(-c2nnc(Nc3nc4c(F)cccc4s3)o2)c1 | 0 | 27 | 0 | -9 | 30* | 8 | 84* | 76*
Cc1ccc(-c2ccc(CO)o2)cc1N | 1 | 6 | -1 | -4 | 30* | -6 | 187* | 121*
Cc1nc2ccc(-c3nc4ccccc4[nH]3)cc2[nH]1 | -3 | -9 | -10 | · | 34* | 6 | 78* | 61*
C=CCCCCc1nc2ccccc2c(=O)n1N | -2 | -7 | -4 | 1 | 4 | -1 | · | ·
COc1cc(C=C(NC(=O)c2ccccc2)C(=O)Nc2cccc(O)c2)c([N+](=O)[O-])cc1OC | · | · | · | 3 | · | · | · | ·
Cc1ccc(-n2nc(C)c3c(C)c(CCC(=O)O)c(C)nc32)cc1C | 0 | 2 | -3 | -1 | 40* | -3 | 1 | 0
COc1ccc2cc(CCNC(=O)c3ccc(S(=O)(=O)N4CCOCC4)cc3)c(=O)[nH]c2c1 | 2 | 15 | -4 | -7 | 79* | -8 | 105* | 85*
Cc1cccn2cc(-c3ccccc3)nc12 | 0 | 7 | 1 | · | 18 | 1 | · | ·
SMILES | UGM FP inh | GDH-TPI counter-1 | FadD28 FP inh | Mtb hypoxia rep | Mtb FBA inh | Rv3671c inh | Mtb FBA inh conf | GDH-TPI counter-2
Cc1cc(OC(C)C(=O)NCc2cccnc2)c2c(C)cc(=O)oc2c1 (centres undefined) | -2 | 9 | -1 | 3 | 108* | -5 | + | +
CCc1sc(C(=O)Nc2ccc(NC(C)=O)cc2)cc1C | 2 | 2 | 0 | 0 | 27* | 1 | 1 | 0
CNC(=O)c1[nH]cnc1C(=O)Nc1cccc(OC)c1 | 2 | 8 | 0 | · | 71* | 0 | + | 199*
CCN1CCN(Cc2ccc(NC(=O)c3ccc(C)c(NC(=O)c4cccc5[nH]ccc45)c3)cc2C(F)(F)F)CC1 | 3 | -10 | -3 | -6 | 30*! | -22 | + | +
Cc1ccc(-c2nc3ncccc3o2)cc1N | 1 | 3 | -4 | -2 | -4 | 6 | · | ·
COc1ccc(NC(=O)Nc2cccc3c2OC(CN(C)CC2CCCCC2)C(C)CN(C(C)CO)C3=O)cc1 (centres undefined) | · | · | · | 4 | · | · | · | ·
COc1ccc(-c2ccc(/C=N/NC(=O)Cc3nnc(N)s3)o2)cc1Cl | 1 | 38* | -6 | · | 29* | 7 | 54* | 30*
COc1ccc(CC(=O)N2CCN(c3ccc(C4=NNC(=O)CC4C)cc3)CC2)cc1 (centres undefined) | -3 | 22 | 4 | · | 32* | 2 | 162* | 132*
COC(=O)c1ccc(C(=O)OC)c(NC(=S)N2CCCCC2C)c1 (centres undefined) | -1 | 2 | -4 | · | 100* | -1 | 60* | 59*
Nc1c(C(=O)NCCN2CCOCC2)c2nc3ccccc3nc2n1-c1cccc(F)c1 | 0 | 23 | -3 | 15 | 104* | 0 | -5 | -6
CCC1Cc2c(nc(N)c3c(N)nc(N4CCCCC4)c(C#N)c23)O1 (centres undefined) | -1 | 4 | 3 | 8 | 42* | 12 | 121* | 110*
c1ccc(CSc2nccc(-c3ccco3)n2)cc1 | 2 | 13 | -2 | 1 | 0 | -3 | · | ·
Cc1ccc(-n2c(C)cc(/C=N/NC(=O)c3ccc(CN4CCOCC4)cc3)c2C)cc1 | 3 | 21 | -2 | · | 1 | 0 | · | ·
Cc1cccc(NC(=O)CCC(=O)NN=Cc2ccc(O)cc2O)c1 | · | · | · | 7 | · | · | · | ·
O=C(NN=Cc1cccc(OC(=O)c2ccc3c(c2)OCO3)c1)c1cncc(Br)c1 | · | · | · | 10 | · | · | · | ·
CCN(CC)c1nc(N)c2c(N)nc3c(c2c1C#N)CC(c1ccccc1)O3 (centres undefined) | 2 | 9 | 2 | 3 | 15 | 1 | · | ·
Fc1cccc2sc(Nc3nc4c(F)cccc4s3)nc12 | 2 | 17 | 0 | · | 16 | -4 | · | ·
